# DAX1 inh-1: DAX1 (NR0B1) inhibitors, primary screen, cell-based, HEK293, Gal4-DAX1, luciferase luminescence | AID 504766, 2011 | actives 0.99% (n = 340,000) | HEK293 Gal4-DAX1 luciferase reporter | inhibition, % at 6.75 µM | Nuclear receptor subfamily 0 group B member 1 (Homo sapiens), P51843;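 active = inhibition above the mean over all tested compounds plus 3 SD, cut at about 4.2% in these data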;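 note: 0% = DAX1-transfected cells with DMSO and 100% = empty-vector control cells with DMSO; inhibition shows as a rise in luminescence from relieved DAX1 repression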
# DAX1 inh-2: DAX1 (NR0B1) inhibitors on StAR promoter, primary screen, cell-based, luminescence, SF-1 (NR5A1), full-length DAX-1; AID 652010, 2013; actives 1.1% (n = 370,000); HEK293T StAR-luciferase reporter, SF-1/DAX-1 repression relief; inhibition, % at 6.8 µM;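 active = inhibition above the mean over all tested compounds plus 3 SD, cut at about 3.6% in these data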;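 note: 0% = DAX-1 cells with DMSO and 100% = cells lacking DAX-1 with DMSO; higher inhibition means more luminescence from relief of DAX-1 repression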
# ssDAF-12 act: S. stercoralis DAF-12 nuclear receptor activators, primary screen, cell-based, luminescence, HEK293, GRIP1 co-expression, lit1-tk-luc; Nuclear hormone receptor DAF-12 (Strongyloides stercoralis); HEK293 ssDAF-12/GRIP1 lit1-tk-luc reporter; % of 3 µM dafachronic acid response; activation, % at 6.8 µM; actives 1% (n = 370,000); AID 652126, 2013;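 active = activation above the mean over all tested compounds plus 3 SD, cut at about 0.9% in these data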;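 note: 0% = DMSO-only wells and 100% = 3 µM delta7-dafachronic acid wells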
# hgDAF12 agonist: H. glycines DAF-12 receptor agonists, primary screen, cell-based, luminescence, HEK293, GAL4 fusion, UAS-luciferase; HEK293 GAL4-hgDAF12 UAS-luciferase reporter, agonist luminescence; normalized to butyrate control; activation, % at 6.8 µM; actives 1.8% (n = 370,000);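 active = activation above a cutoff set at the mean of all screened compounds plus 3 SD, cut at about 10% in these data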;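 note: 0% = DMSO wells and 100% = sodium butyrate wells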
# hcDAF-12 act: H. contortus DAF-12 nuclear receptor activators, primary screen, cell-based, luminescence, HEK293, lit1-tk-luc reporter. HEK293 hcDAF-12 lit1-tk-luc reporter; 0% DMSO, 100% Δ7-dafachronic acid. activation, % at 6.8 µM. actives 1.4% (n = 370,000). AID 652067, 2013;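 active = activation above the mean of all tested compounds plus 3 SD, cut at about 5.5% in these data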;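 note: 100% = response to 3 µM Δ7-dafachronic acid high control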
# DAX1 inh confirm: DAX1 (NR0B1) inhibitors relieving SF-1 repression, confirmation, cell-based, luminescence, HEK293T, full-length DAX-1, SF-1 activated StAR promoter; AID 652134, 2013; shares compounds with DAX1 inh-2; inhibition, % at 6.8 µM; HEK293T StAR-promoter luciferase reporter, SF-1/DAX-1 repression; actives 87% (n = 2,400);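 active = inhibition above the average of every tested compound plus 3 SD, cut at about 3.8% in these data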;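 note: 0% = DAX-1 cells with DMSO and 100% = no DAX-1 control cells with DMSO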
# SF1 mutant ctr: StAR reporter signal changes without DAX1, counter-screen for DAX1 inhibitor project, cell-based, luminescence, AF-2 mutant SF-1, transactivation. actives 78% (n = 2,400). inhibition, % at 6.8 µM. shares compounds with DAX1 inh-2. HEK293 StAR-luciferase, SF-1 AF2 mutant;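 active = inhibition above the mean of all tested compounds plus 3 SD, cut at about 3% in these data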;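 note: 0% = DAX-1 transfected cells with DMSO and 100% = cells without DAX-1 with DMSO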
# LXR ag: LXR agonists, Gal4 luciferase reporter, confirmation, counter-screen for hcDAF-12 agonist project, cell-based, luminescence, HEK293, H. contortus campaign; shares compounds with hcDAF-12 act; HEK293 Gal4-LXR tk-luc reporter, 24 h; normalized: DMSO 0%, positive control 100%; activation, % at 6.8 µM; 3,400 tested, under 10 active; AID 743027, 2013;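 active = mean percent activation of the reporter above a cutoff set as the average over tested compounds plus their standard deviation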
# Target sequence (P55055 whole entry, looked up, the tested form may be a part): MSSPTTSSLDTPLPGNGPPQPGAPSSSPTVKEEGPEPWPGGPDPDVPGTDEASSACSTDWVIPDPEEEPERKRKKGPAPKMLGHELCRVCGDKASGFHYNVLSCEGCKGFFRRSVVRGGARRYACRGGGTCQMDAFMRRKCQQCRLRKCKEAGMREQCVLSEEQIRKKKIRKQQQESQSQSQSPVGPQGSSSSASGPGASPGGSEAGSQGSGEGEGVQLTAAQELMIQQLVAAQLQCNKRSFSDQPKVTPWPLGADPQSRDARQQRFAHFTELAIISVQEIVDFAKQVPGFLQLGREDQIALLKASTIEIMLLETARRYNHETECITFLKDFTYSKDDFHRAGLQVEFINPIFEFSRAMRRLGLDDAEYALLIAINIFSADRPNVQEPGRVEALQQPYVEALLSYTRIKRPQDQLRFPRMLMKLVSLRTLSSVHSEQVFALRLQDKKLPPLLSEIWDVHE
# hcDAF12 ag: H. contortus DAF-12 receptor agonists, confirmation, cell-based, luminescence, HEK293, lit1-tk-luc, triplicate; AID 743032, 2013; actives 61% (n = 3,400); shares compounds with hcDAF-12 act; activation, % at 6.8 µM; HEK293 hcDAF-12 lit1-tk-luc reporter; % of Δ7-dafachronic acid response;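 active = mean activation across triplicate tests above the threshold derived from the earlier primary screen, cut at about 5.5% in these data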;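 note: 0% = DMSO only wells and 100% = 3 µM Δ7-dafachronic acid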
# hgDAF12 ag: H. glycines DAF-12 receptor agonists, confirmation, cell-based, luminescence, HEK293, GAL4-LBD fusion; shares compounds with hgDAF12 agonist; HEK293 GAL4-hgDAF12 luciferase reporter, agonist mode; percent of butyrate response; actives 80% (n = 3,300); activation, % at 6.8 µM;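 active = mean activation over triplicate wells above the hit cutoff derived from the earlier primary screen, cut at about 11% in these data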;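 note: 0% = DMSO low control and 100% = 2 mM sodium butyrate high control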
# LXR ag 2: LXR agonists, Gal4 luciferase reporter, confirmation, counter-screen for hgDAF-12 agonist project, cell-based, luminescence, HEK293, H. glycines campaign | 3,300 tested, under 10 active | activation, % at 6.8 µM | 24 h | shares compounds with hgDAF12 agonist | AID 743051, 2013;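 active = mean activation of the triplicate above a set limit carried over from the primary screen, none filed active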
# Starred values were filed as active, the others as inactive; . = no result shown. In the library only some 4.1% were active in any assay of this set; here they are far more common.
SMILES,DAX1 inh-1,DAX1 inh-2,ssDAF-12 act,hgDAF12 agonist,hcDAF-12 act,DAX1 inh confirm,SF1 mutant ctr,hgDAF12 ag,LXR ag 2,others
Cc1ccc2nc(-c3cccc(N)c3)oc2c1,0,5.4*,0,15*,6.4*,15*,6.8*,16*,1,
C=CCN1C(=O)[C@@H](CC(=O)N2CCCC2)[C@]2(C(=O)OC)CCCCC=C12,.,-1,-1,0,-3,.,.,.,.,
O=C(c1ccccc1)N1N=C(c2cccs2)CC1c1ccccc1O (stereo unspecified),3,0,-1,-1,2,.,.,.,.,
COc1ccc(-c2coc3cc(OC)ccc3c2=O)cc1,4,5.8*,0,19*,5,12*,7.0*,13*,1,
OCC#CCSc1nnc(-c2ccncc2)o1,2,-1,-1,3,0,.,.,.,.,
Cc1ccc(NC(=O)CSc2nccn2Cc2ccco2)c(C)c1,0,6.3*,0,14*,7.2*,7.8*,3.2*,14*,1,LXR ag=1;hcDAF12 ag=7.0*
O=C(NC1CCCCC1)C(c1ccccc1)n1c(=O)c(-c2ccco2)nc2ccccc21 (stereo unspecified),.,0,-1,0,-1,.,.,.,.,
Cc1occc1-c1nnc(SC(C)C(=O)Nc2ccccc2F)o1 (stereo unspecified),0,10*,0,15*,4,9.5*,7.1*,14*,0,
COC(=O)[C@]12C[C@H](CC(=O)NCCc3ccccc3OC)C(=O)N(Cc3ccc4c(c3)OCO4)C1=C[C@H](COCc1ccccc1)O[C@@H]2C,.,-1,-1,0,-2,.,.,.,.,
COc1ccc(S[C@]2(C(=O)N3CCCC3)CC(=O)N(c3ccc4c(ccn4C)c3)[C@@H]2c2ccc(OC)cc2)cc1,.,0,1,-3,2,.,.,.,.,
NC(=O)c1ccccc1NC(=O)CN1CCN(Cc2ccccc2)CC1,0,0,-1,1,1,.,.,.,.,
COc1ccc(C(=O)C(=O)N2CCN(S(=O)(=O)c3cccc4c(N(C)C)cccc34)CC2)cc1OC,.,-1,-1,-1,-2,.,.,.,.,

# Source: PubChem (The Scripps Research Institute Molecular Screening Center)
